# Hit rate of the full screen: of about 300,000 compounds, about 37,000 (12%) were called active. The list comes from a sample in which actives are over-represented; it also holds similar structures and randomly drawn compounds. A number with no mark means an inactive call. Rule as the data show it: active = max response mostly above about 13% (no sharp cut-off); inactive = mostly below about 14%.
# Test: Cycloheximide Counterscreen for Small Molecule Inhibitors of Shiga Toxin; also: read at 38.3 µM for the half of the compounds with a filed dose; 0% is about no effect
# Conditions: cell reporter, cycloheximide protein synthesis inhibition counterscreen; stronger effect = higher value
row,Compound,max response
1,COc1cc(CNCc2ccc(OC)c3ccccc23)cc(OC)c1OC,-1.1%
2,Cc1cc2oc(=O)cc(CN3CCN(Cc4ccccc4)CC3)c2cc1C,1.14%
3,COc1ccc2cc(CCl)c(Cl)nc2c1,27% (active)
4,COC(=O)c1c(NC(=O)CN(c2ccc(C)c(C)c2)S(C)(=O)=O)sc2c1CCCC2,-3.45%
5,CN(CC(=O)NC1CCCCC1)S(=O)(=O)c1ccc(Br)s1,6.95%
6,Cc1ccc(C)c(NC(=O)c2cc(-c3cc(C)cc(C)c3O)n[nH]2)c1,5.99%
7,CCOc1ccc2c(=O)c(-c3ccc4c(c3)OCCCO4)c(C)oc2c1,7.6%
8,Cc1cc(=O)n2[nH]c(-c3cccc(Cl)c3)cc2n1,6.54%
9,O=C(NCc1nnc(SCC(=O)N2CCCCCC2)o1)c1ccc(F)cc1,-0.334%
10,CC(=O)NC(=S)Nc1ccc(NC(=S)NC(=O)c2ccc([N+](=O)[O-])cc2)cc1,10.5%
11,CN(C)CCCNC(=O)/C=C/c1ccc(OCc2c(F)cccc2Cl)cc1,-2.24%
12,CNC(=O)c1sc(Nc2ccc(OCc3ccccc3)cc2)nc1C,10.4%
13,N#C/C(=C\c1ccccc1C(F)(F)F)C(=O)Nc1ccccc1F,-2.94%
14,COc1ccc(C2/C(=C(/O)c3ccc4c(c3)CC(C)O4)C(=O)C(=O)N2Cc2ccncc2)cc1 (configuration not stated),-3.17%
15,CC(=O)Nc1ccc(S(=O)(=O)N(C)c2nc3ccccc3nc2Cl)cc1,18%
16,O=C(NCCOc1ccccc1F)Nc1ccc(Br)cc1,41.8% (active)
17,CCN(c1cccc(C)c1)S(=O)(=O)c1ccc(-c2coc(C)n2)cc1,-4.01%
18,CCN(CC)S(=O)(=O)c1ccc(NC(=O)c2cnc(C)cn2)cc1,0.654%
19,CC1=C(C(=O)OC2CCCCC2)C(c2cccnc2)n2ncnc2N1 (configuration not stated),-3.65%
20,COc1ccc(Br)cc1C1C2C=CCC(C)C2C(=O)N1Cc1ccccc1 (configuration not stated),2.32%
21,CSc1ccc(CNC(=O)c2ccc(NC(=O)C3=CSCCO3)cc2)cc1,3.98%
22,CCCCNc1ccc(C(=O)Nc2cccc(C)n2)cc1[N+](=O)[O-],12.7% (active)
23,CCN(c1ccc(NC(=O)COC(=O)CCc2nc3ccccc3n2-c2ccccc2)cc1)C(C)C,6.5%
24,CCOC(=O)N1CCN(C(=O)c2ccc3c(c2)N(Cc2ccc(C)cc2)CCS3)CC1,-0.464%
25,CC(C)c1nnc(NC(=O)CCC(=O)N2CCN(c3cccc(Cl)c3)CC2)s1,4.84%
26,COCCCNC(=O)Cn1cc(C(=O)C2CC2)c2ccccc21,-2.09%

row,Compound,max response
1,O=C1/C(=C/c2ccc3c(c2)OCO3)Oc2cc(OCC(=O)N3CC(O)C[C@H]3C(=O)O)ccc21 (some centres not stated),0.739%
2,COC(=O)CNC(=O)c1cc(-c2ccncc2)nc2ccccc12,7.25%
3,CC(C)CN(CC(C)C)CC(O)CN(c1ccccc1)S(=O)(=O)c1ccccc1[N+](=O)[O-] (configuration not stated),3.27%
4,COc1ccc(C2=NN(C(=O)c3ccccc3C(=O)O)C(c3ccccc3O)C2)cc1 (configuration not stated),40.6% (active)
5,C=CCN(C(=O)Nc1ccc2c(c1)nc(C)n2C)c1ccccc1,32.3% (active)
6,COc1ccc(NC(=O)CC(NC(C)c2ccccc2)C(=O)O)cc1 (configuration not stated),-3.91%
7,COc1cc(NS(=O)(=O)c2ccc(NC(=S)NC(=O)c3ccc(Br)cc3)cc2)ncn1,0.589%
8,O=C(NC(=S)Nc1cc(C(F)(F)F)ccc1N1CCOCC1)c1ccc(-c2cccc(Cl)c2)o1,12.2%
9,Cc1cc(C)cc(NS(=O)(=O)c2ccc(Oc3ncc(C(F)(F)F)cc3Cl)cc2)c1,-3.33%
10,CN(C)c1ccnc2sc3c(=O)n(Cc4ccccc4)cnc3c12,-5.28%
11,CCc1ccc(Oc2coc3cc(OC(=O)c4cc5ccccc5oc4=O)ccc3c2=O)cc1,12%
12,COc1ccc(F)c(-c2nc(CN3CCC(c4ccccc4)CC3)c(C)o2)c1,-1.94%
13,Cc1ccc(C(=O)COc2cccc(NC(=O)c3ccco3)c2)cc1,4.03%
14,CCNC(=S)N(CCN(CC)CC)Cc1cc2cc3c(cc2[nH]c1=O)OCO3,-2.69%
15,OCCN1CCN(c2nnc(-c3ccccc3)c3ccccc23)CC1,-4.91%
16,Cc1onc(C(=O)Nc2ccc3c(c2)OCO3)c1[N+](=O)[O-],30.6% (active)
17,CCCOC(=O)c1cc2ccccc2oc1=O,11.4%
18,COc1cc(OC)c(S(=O)(=O)Nc2ccccc2C(=O)O)cc1S(=O)(=O)Nc1ccccc1C(=O)O,-2.35%
19,Cc1ccc(-c2nc(-c3ccncc3)no2)c(C)c1,43.8% (active)
20,CCOC(=O)Cn1c(O)c(N=NC(=O)CNC(=O)Cc2ccccc2)c2ccccc21,5.93%
21,O=C(c1ccc2c(c1)OCO2)N1CCNc2ccccc2C1,3.63%
22,Cc1ccnc(NC(=O)c2ccc(Cl)c([N+](=O)[O-])c2)c1,28.9% (active)
23,O=[N+]([O-])c1cc(S(=O)(=O)CCCN2CCOCC2)ccc1F,-6.03%
24,CCc1nn(CCCN2CCN(c3cccc(Cl)c3)CC2)c(=O)n1CCOc1ccccc1,-3.76% [middle of 4 runs]
25,CSc1nc(C)cc(SC(C(C)=O)C(=O)Nc2ccccc2)n1 (configuration not stated),31.9% (active)
26,CC(Sc1nnnn1C)C(=O)NC(=O)NC1CCCCC1 (configuration not stated),0.707%
